Results on 14 molecules are retold here after PubChem BioAssay (EPA / NIEHS).

Test [1] in a line: Tanguay_ZF_120hpf_NC_legacy: (Legacy) Oregon State University Tanguay Lab 120 Hour Post-fertilization zebrafish Assay for Notochord and Tail Malformation (AID 2283656). The gist of the method: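 Dechorionated 5D zebrafish, 1/well from 6 hpf; static exposure to 120 hpf, 28C, sealed, dark; final DMSO 0.64% v/v. NC scored binary (present/absent); dead embryos not scored. Fit vs DMSO baseline, gain direction.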

Read-out in test [2]: ABC Transporter (ABCB1), ABCB1 (gene 5243)
Briefly: CLD_ABCB1_6hr: CellzDirect (CLD) Gene Expression Assay for ABC Transporter (ABCB1) at 6 hours (AID 2283659).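 Further: hits raise ABCB1 transcript above the DMSO vehicle baseline.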 The gist of the method:
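Primary human hepatocytes (two donor preparations) dosed daily for two days with chemicals at multiple concentrations, 0.2% DMSO vehicle; harvested 6 h post-dose. ABCB1 mRNA induction quantified by qNPA chemiluminescence; gain-of-signal fitted versus DMSO.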

Read-out in test [3]: Broad substrate specificity ATP-binding cassette transporter ABCG2 (Homo sapiens) (UniProt Q9UNQ0)
The experiment in a line: CLD_ABCG2_6hr: CellzDirect (CLD) Gene Expression Assay for ABC Transporter (ABCG2) at 6 hours (AID 2283660). An outline of the steps:
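Primary human hepatocytes dosed daily with chemicals at multiple concentrations (0.2% DMSO vehicle), harvested 6 h after dosing. ABCG2 mRNA induction read by quantitative nuclease protection assay (qNPA) chemiluminescence; gain of signal fitted against DMSO baseline.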

Read-out in test [4]: xenobiotic metabolism (CYP1A1), CYP1A1 (gene 1543)
The experiment in a line: CLD_CYP1A1_6hr: CellzDirect (CLD) Gene Expression Assay for xenobiotic metabolism (CYP1A1) at 6 hours (AID 2283661). Here is the method: (§1) CLD_6hr is a cell-based, multiplexed-readout assay that uses hepatocyte, a human liver primary cell, with measurements taken at 6 hours after chemical dosing in a 96-well plate.CLD_CYP1A1_6hr is one of 16 assay component(s) measured or calculated from the CLD_6hr assay. It is designed to make measurements of mRNA induction, a form of inducible reporter, as detected with chemiluminescence signals by Quantitative Nuclease Protection Assay (qNPA) technology.Data from the assay component CLD_CYP1A1_6hr was analyzed at the endpoint, CLD_CYP1A1_6hr, in the positive analysis fitting direction relative to DMSO as the negative control and baseline of activity. Using a type of inducible reporter, gain-of-signal activity can be used to understand changes in the reporter gene as they relate to the gene CYP1A1. Furthermore, this assay endpoint can be referred to as a primary readout. To generalize the intended target to other relatable targets, this assay endpoint is annotated to the cyp intended target family, where subfamily is xenobiotic metabolism.
Human hepatocyte cultures were treated daily for two consecutive days with fresh dosing solutions containing appropriate concentrations of the 320 ToxCast chemicals (chemical identities were blinded to CellzDirect and other ToxCast collaborators), vehicle control (0.2% DMSO), and positive control inducers as summarized in Table 1. Due to the large number of treatment groups and chemicals examined, the ToxCast chemicals were divided into two groups (spanning two independent cultures of hepatocytes from separate donor preparations (Hu778: ToxCast plates 1 and 2; Hu776: ToxCast plates 3 and 4). Each preparation of human hepatocyte cultures was treated with respective vehicle control, medium only control, set of six positive controls/reference chemicals for the five hepatic receptor pathways, and a subset of eight of the ToxCast chemicals (indoxacarb, pyrithiobac-sodium, norflurazon, cyhalofop-butyl, methomyl, thiram, acetochlor, and propiconazole). These replicate data, coupled with internal replicates designed within the blinded ToxCast chemical library, provided additional data to evaluate interindividual differences between hepatocyte preparations and their potential impact on chemical profiles.Cell morphology and integrity were evaluated using phase-contrast microscopy as an indicator of hepatocyte cell health (Tyson & Green, 1987). Cultures for each treatment group (i.e., media, vehicle [0.2% DMSO], positive control inducers [multiple concentrations], and the ToxCast chemicals [multiple concentrations]) were observed and cell morphology was assessed relative to vehicle control cultures at each harvest time point (0, 6, 24, or 48 h). […] Images were evaluated at the conclusion of the study to assess changes in cell integrity and account for the effects of chemical exposure on uncharacteristic changes in concentration-dependent gene expression profiles. The results from these determinations of apparent cytotoxicity were annotated (yes/no) alongside the corresponding qNPA data for reference.At the conclusion of each treatment period, hepatocyte cultures (96-well) were washed with 1 volume of HBSS, lysed by addition of 25 ul ArrayPlate lysis buffer (HTG, Tucson, AZ), and 70 ul/well of Denaturation Oil, denatured by incubation at 95C for 10 min, and frozen at approximately -70C until analysis by nuclease protection assay (qNPA) (Roberts et al., 2007). […]

Read-out in test [5]: xenobiotic metabolism (CYP1A2), CYP1A2 (gene 1544)
Briefly: CLD_CYP1A2_6hr: CellzDirect (CLD) Gene Expression Assay for xenobiotic metabolism (CYP1A2) at 6 hours (AID 2283663). The gist of the method:
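Primary human hepatocytes from two donor preparations, dosed daily with multiple concentrations in 0.2% DMSO and harvested at 6 h. CYP1A2 mRNA induction measured by chemiluminescent qNPA, gain of signal fitted against DMSO; cytotoxicity flagged morphologically.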

Read-out in test [6]: xenobiotic metabolism (CYP2C9), CYP2C9 (gene 1559)
Briefly: CLD_CYP2C9_6hr: CellzDirect (CLD) Gene Expression Assay for xenobiotic metabolism (CYP2C9) at 6 hours (AID 2283664). Here is the method: as §1, with “plate.CLD_CYP2C9_6hr” for “plate.CLD_CYP1A1_6hr”, “CLD_CYP2C9_6hr” for “CLD_CYP1A1_6hr”, “CLD_CYP2C9_6hr,” for “CLD_CYP1A1_6hr,”, “CYP2C9.” for “CYP1A1.”
Human hepatocyte cultures were treated daily for two consecutive days with fresh dosing solutions containing appropriate concentrations of the 320 ToxCast chemicals (chemical identities were blinded to CellzDirect and other ToxCast collaborators), vehicle control (0.2% DMSO), and positive control inducers as summarized in Table 1. […] These replicate data, coupled with internal replicates designed within the blinded ToxCast chemical library, provided additional data to evaluate interindividual differences between hepatocyte preparations and their potential impact on chemical profiles.Cell morphology and integrity were evaluated using phase-contrast microscopy as an indicator of hepatocyte cell health (Tyson & Green, 1987). Cultures for each treatment group (i.e., media, vehicle [0.2% DMSO], positive control inducers [multiple concentrations], and the ToxCast chemicals [multiple concentrations]) were observed and cell morphology was assessed relative to vehicle control cultures at each harvest time point (0, 6, 24, or 48 h). […]

Test [7] relates to Thyroperoxidase (TPO), gene 54314. Briefly: CCTE_Simmons_AUR_rTPO: CCTE's Amplex UltraRed Assay for Thyroperoxidase (TPO) Inhibition, Simmons Lab (AID 2283662).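 On AC50: potency for loss of signal meaning inhibition of peroxidase activity.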 The gist of the method: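 Rat thyroid microsomes (5 ug protein) were incubated with test compound (8 concentrations, 5 nM–87.5 uM final, 0.5% DMSO), 25 uM Amplex UltraRed and 300 uM H2O2 in 200 mM phosphate buffer for 30 min at 37C in the dark; fluorescence read at 544/590 nm.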

Test [8] is described as follows: CCTE_Simmons_CellTiterGLO_HEK293T: Viability Assessment in CCTE's Assays for Thyroperoxidase (TPO) Inhibition, Simmons Lab (AID 2283665).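 On AC50: cells exposed to compound for 24 h before readout; actives reduce ATP signal below DMSO vehicle meaning cytotoxicity.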 The gist of the method:
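HEK293T cells in DMEM with 1% FBS were dosed with 8 concentrations (5 nM–87.5 uM final, 0.5% DMSO) for 24 hr at 37C; ATP content was read by CellTiter-Glo luminescence, loss-of-signal versus DMSO, three biological replicates.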
A general note: Cellular ATP, detected with luciferase, serves as a proxy for viable cell number.

Read-out in test [9]: solute carrier (SLC10A1), SLC10A1 (gene 6554)
Briefly: LTEA_HepaRG_SLC10A1: Life Technologies and Expression Analysis (LTEA) Assay for solute carrier (SLC10A1) using HepaRG (AID 2283657; active means hit-call score of the fitted dose curve at least 0.9, where 1 is the maximum; inactive means score below 0.9). Particulars: mRNA level, 48 h; actives raise or lower the signal. Here is the method: LTEA_HepaRG is a cell based, multiplexed-readout assay that uses HepaRG, a human liver cell line, with measurements taken at 48 hours after chemical dosing on a 96-well plate.LTEA_HepaRG_SLC10A1 is one of 102 assay component(s) measured in the LTEA HepaRG cell culture assay. It is a marker of NR mediated transport.Data from the assay component LTEA_HepaRG_SLC10A1 was analyzed into 1 endpoint. This assay endpoint, LTEA_HepaRG_SLC10A1, was analyzed with bidirectional fitting relative to DMSO as the negative control and baseline of activity. Using a type of inducible reporter, measures of mRNA induction for gain or loss-of-signal activity can be used to understand regulation of transcription factor activity. To generalize the intended target to other relatable targets, this assay endpoint is annotated to the transporter intended target family, where the subfamily is sodium/bile acid cotransporter.
A total of 1060 chemcials from the ToxCast library were tested in eight-point concentration-response experiments. Cell culture and cytotoxicity assays were conducted at Thermo Fisher Scientific's Custom Services facility (Madison, WI). A single lot of human HepaRG cells (Thermo Fisher Scientific, Frederick, MD) was used for the cell culture experiments. 96-well format collagen type I coated plates of human HepaRG cells were prepared using established methods. Briefly, cryopreserved HepaRG cells were thawed, plated at a density of approximately 100,000 cells/well in HepaRG Thaw, Plate, and General Purpose media (HPRG770, Thermo Fisher Scientific), and incubated for 48 hours. 0.5% DMSO was selected as vehicle control to balance the requisite need of DMSO in HepaRG cultures to maintain differentiation (for example, baseline metabolism, proportions of hepatocytes vs. cholangiocytes), while enabling further hepatic receptor pathway activation (for example, PXR and CAR) in response to chemical exposure. 48 hours after plating, the culture medium was replaced with HepaRG Serum-Free Incudtion Media. Cells were exposed to each test chemical in duplicate and maintained in CO2 incubators for another 48 hours. Chemical plates were thawed to room temperature and 200x concentrations of treatment groups were prepared. 8-point conentration-reponse curves were made with the highest exposure at 100 uM, followed by half-log dilutions, all in 0.5% DMSO. Each test plate contained variouse controls, induction positive controls (1mM phenobarbital), cytotoxicity positive controls ([…] aflatoxin B1), vehicle controls (0.5% DMSO), and total lysis controls (0.5% DMSO). Cell morphology images were taken using an Essen IncuCyte FLR automated microscope, with six 96-well plates imaged in about 24 minutes. Images were captured and exported and JPEG files. Spent culture media was transfered to black-well plates for the LDH assay, and remaining media was sorted at -80 C for later use. Cells were treated with RLT buffer and frozen until shipped for gene expression analysis. Total RNA was isolated from the cell suspension in 75 uL of Buffer RLT (Qiagen, Germantown, MD 20874) by Quintiles/Expression Analysis (Durham, NC) using a custom isolation procedure. Total RNA from each plate well was transferred to a preamplification plate. Fluidigm's 96.96 Dynamic ArrayTM (Fluidigm, Amsterdam, the Netherlands) technology was used for gene expression analyses by quantitative reverse transcription polymerase chain reaction (qRT-PCR, performed by Quintiles/Expression Analysis, Durham, NC)89. […]

Read-out in test [10]: matrix metalloproteinase-1 (MMP1), MMP1 (gene 4312)
Briefly: LTEA_HepaRG_MMP1: Life Technologies and Expression Analysis (LTEA) Assay for matrix metalloproteinase-1 (MMP1) using HepaRG (AID 2283658; active means hit-call score of the fitted dose curve at least 0.9, where 1 is the maximum; inactive means score below 0.9). Conditions: mRNA level, 48 h; actives raise or lower the signal. An outline of the steps: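 HepaRG, ~100,000 cells/well, 48 h pre-culture; serum-free induction medium; test chemical 8 conc (max 100 uM, half-log), duplicate, 48 h; 0.5% DMSO; qRT-PCR MMP1, housekeeping-normalized; gain/loss fit vs DMSO.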

Inconclusive results are not listed. Activity calls are given as the source filed them. How the source made its calls, unless noted: active means hit-call score of the fitted dose curve at least 0.9, where 1 is the maximum; inconclusive means response in the unintended direction; inactive means score below 0.9.

Sequence of Broad substrate specificity ATP-binding cassette transporter ABCG2 (Homo sapiens) (Q9UNQ0 whole entry, looked up): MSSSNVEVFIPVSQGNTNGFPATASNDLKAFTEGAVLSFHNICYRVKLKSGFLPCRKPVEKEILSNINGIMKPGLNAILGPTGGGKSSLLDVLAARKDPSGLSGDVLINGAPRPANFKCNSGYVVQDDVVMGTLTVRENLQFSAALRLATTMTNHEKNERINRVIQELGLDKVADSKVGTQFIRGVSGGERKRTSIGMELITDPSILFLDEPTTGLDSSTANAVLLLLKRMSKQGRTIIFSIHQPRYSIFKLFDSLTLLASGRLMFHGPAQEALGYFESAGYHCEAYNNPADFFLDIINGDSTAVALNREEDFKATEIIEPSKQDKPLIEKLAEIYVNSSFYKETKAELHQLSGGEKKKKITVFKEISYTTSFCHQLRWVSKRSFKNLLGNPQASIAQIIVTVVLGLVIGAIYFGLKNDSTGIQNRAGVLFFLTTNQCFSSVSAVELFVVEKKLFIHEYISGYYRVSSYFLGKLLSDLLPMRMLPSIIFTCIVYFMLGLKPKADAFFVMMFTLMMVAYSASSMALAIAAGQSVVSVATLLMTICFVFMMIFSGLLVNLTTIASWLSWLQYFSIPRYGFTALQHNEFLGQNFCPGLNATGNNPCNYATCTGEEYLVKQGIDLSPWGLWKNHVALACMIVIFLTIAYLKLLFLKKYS

`O=S(=O)(O)C(F)(F)C(F)(F)C(F)(F)C(F)(F)C(F)(F)C(F)(F)F`: the molecule was called inactive in test [1].

Take `CN(C)c1nc(=O)n(C2CCCCC2)c(=O)n1C`: the call in [1], in [2], in test [3], in test [4], in [5] and in [6] was inactive.

Turning to `CC(C)(c1ccccc1)c1ccc(O)cc1`, the result in test [1] was inactive. Moreover, the AC50 was 3.55 µM (active) in test [7] and 12.2 µM (active) in [8].

In the case of `CCCCCCCCCC[N+](C)(C)CCCCCCCCCC`, in test [1], the molecule was classed as inactive. The AC50 in test [7] was 43.8 µM (active); in test [8] it was 3.92 µM (active).

`Clc1ccc(Cl)cc1`: the molecule was called inactive in [1], in test [9] and in test [10].

Take `C[C@]12CCC(=O)C=C1CC[C@@H]1[C@@H]2CC[C@]2(C)C(=O)CC[C@@H]12`: the molecule was classed as inactive in [1], in test [7] and in [8].

Turning to `c1ccc(-c2ccccc2)cc1`, the call in [7] was inactive. Moreover, in test [8], the concentration at half-maximal activity (AC50) is 34.5 µM (active).

For `Cc1cc(-c2ccc(N)c(C)c2)ccc1N`, the outcome in test [1] was inactive.

In the case of `O=C(O)C(F)(F)C(F)(F)C(F)(F)C(F)(F)C(F)(F)C(F)(F)C(F)(F)C(F)(F)F`, the molecule was called inactive in test [1] and in test [7]. In addition, the AC50 in [8] was 21.8 µM (active).

Regarding `CCC(C)(c1ccc(O)cc1)c1ccc(O)cc1`, the AC50 in [7] was 1.86 µM (active); in [8], 37.4 µM (active).

Regarding `CC(c1ccc(O)cc1)(c1ccc(O)cc1)c1ccc(O)cc1`, the outcome in [1] was inactive. Further, the AC50 in [7] is 1.41 µM (active); in test [8] it was 36.9 µM (active).

`Oc1ccc(C(c2ccc(O)cc2)(C(F)(F)F)C(F)(F)F)cc1`: in test [1], the molecule was called inactive. The concentration at half-maximal activity (AC50) in [7] is 21.7 µM (active); in test [8] it was 11 µM (active).

As to `O=C(NC(=O)c1c(F)cccc1F)Nc1cc(Cl)c(OC(F)(F)C(F)F)c(Cl)c1`, the call in test [1] and in test [8] was inactive. Besides, in test [7], the AC50 is 20.7 µM (active).

With `O=C(O)C(F)(F)C(F)(F)C(F)(F)C(F)(F)C(F)(F)C(F)(F)C(F)(F)C(F)(F)C(F)(F)F`, the result in test [1] was inactive. Moreover, the concentration at half-maximal activity (AC50) in [9] is 23.3 µM (active); in test [10], 72.2 µM (active); in test [7] it was 22.7 µM (active); in test [8], 38.3 µM (active).

Usually AC50 stands for the midpoint of the concentration-response curve, whichever way the signal moves.
